Test results as given in PubChem BioAssay (NCI).
This is part of a sample that, as a whole, favours compounds with a hit. Of some 83,000 tested, about 20% had one in any assay.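 The endpoint reported here, percent growth, reads 100 for growth as untreated, 0 for no net growth and -100 for all cells dead.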 A number with no mark means an inactive call. Activity calls are given as the source filed them. How the source made its calls: active means growth percent below 10; inactive means the rest.

Tests used:
Test in all cases: NCI-60 one-dose screen, 48 h (100 = growth as untreated, 0 = no growth, -100 = all killed)
Settings in all cases: 10 µM unless noted
NCI-H23 lung = system: NCI-H23 lung
NCI-H226 lung = system: NCI-H226 lung
NCI-H322M lung = system: NCI-H322M lung
HOP-62 NSCLC = system: HOP-62 NSCLC
NCI-H460 lung = system: NCI-H460 lung
HOP-92 NSCLC = system: HOP-92 NSCLC
NCI-H522 lung = system: NCI-H522 lung
A549/ATCC NSCLC = system: A549/ATCC NSCLC
786-0 renal = system: 786-0 renal
COLO 205 colon = system: COLO 205 colon
DU-145 prostate = system: DU-145 prostate
K-562 leukemia = system: K-562 leukemia
MALME-3M melanoma = system: MALME-3M melanoma
MDA-MB-231 breast = system: MDA-MB-231 breast
RXF 393 renal = system: RXF 393 renal
SF-268 CNS = system: SF-268 CNS
SF-295 CNS = system: SF-295 CNS
SF-539 CNS = system: SF-539 CNS
UACC-257 melanoma = system: UACC-257 melanoma
M14 melanoma = system: M14 melanoma

Row | Compound | growth (NCI-H23 lung) | growth (NCI-H226 lung) | growth (NCI-H322M lung) | growth (HOP-62 NSCLC) | growth (NCI-H460 lung) | growth (HOP-92 NSCLC) | growth (NCI-H522 lung) | growth (A549/ATCC NSCLC) | growth (786-0 renal) | growth (COLO 205 colon) | growth (DU-145 prostate) | growth (K-562 leukemia) | growth (MALME-3M melanoma) | growth (MDA-MB-231 breast) | growth (RXF 393 renal) | growth (SF-268 CNS) | growth (SF-295 CNS) | growth (SF-539 CNS) | growth (UACC-257 melanoma) | growth (M14 melanoma)
1 | Oc1ccc(CCn2c(O)c(/C=C3\CN=c4ccccc4=N3)sc2=S)cc1 | 59.1% | 88.7% | 78.7% | 65.8% | 83.3% | -14.4% (active) | 18.5% | 82.1% | 28.3% | 103% | 28% | 22.9% | 62.3% | 26% | 45.1% | 75% | 93.6% | 20.7% | 71.4% | 62.4%
2 | COC(=O)c1cc(-c2ccccc2)[nH]c1N/N=C/c1c(Cl)cccc1Cl | 14.2% | 37.9% | 34.6% | -28.2% (active) | -3.25% (active) | 10.5% | -41.9% (active) | 21.7% | 9.31% (active) | 12.5% | -5.4% (active) | -21.8% (active) | -15.2% (active) | 10.5% | -18.7% (active) | 33.1% | -59.5% (active) | -33.3% (active) | 51% | -12.3% (active)
3 | N#C/C(=C\c1ccc(Br)cc1)n1nnc2ccc(F)cc21 | 16% | 2.99% (active) | 9.42% (active) | 31.4% | -35.9% (active) | 36.7% | -18.2% (active) | 16.6% | -73.8% (active) | -12.9% (active) | 15.3% | 3.46% (active) | -22.6% (active) | -11.4% (active) | -41% (active) | 42.5% | 44% | -24.3% (active) | 6.2% (active) | -42.3% (active)
4 | Cn1cc(-c2csc(-c3c[nH]c4ccc(Br)cc34)n2)c2cnccc21 | -64.2% (active) | -55.7% (active) | -44.5% (active) | -66.7% (active) | -82.4% (active) | -86.2% (active) | -66.8% (active) | -77.5% (active) | -90.5% (active) | -72.9% (active) | -91.7% (active) | -53.8% (active) | -88.7% (active) | -81.4% (active) | -94.9% (active) | -75.5% (active) | -86.6% (active) | -96.4% (active) | -50.2% (active) | -81.7% (active)
5 | O=C1COCCN1c1ccc(Nc2nc(Cl)nc(OCc3cn(Cc4ccccc4)nn3)n2)cc1 | 87.2% | 95.1% | 98.2% | 87.5% | 107% | 82.5% | 76.5% | 95.7% | 101% | 105% | 90.5% | 33.2% | 96.1% | 95.4% | 90.7% | 80.9% | 102% | 98.2% | 84.4% | 76.1%
6 | O=[N+]([O-])C1C(c2ccccc2)C12c1ccccc1-c1ccccc12 (stereo not given) | 7.97% (active) | 15% | 29.3% | 34.2% | -14.3% (active) | -3.91% (active) | -13.8% (active) | 8.59% (active) | 4.98% (active) | 14.9% | -36.8% (active) | -12.5% (active) | 59.4% | 6.89% (active) | -21.8% (active) | 29.3% | -23.1% (active) | -12.2% (active) | 40.9% | -10.2% (active)
7 | O=C1/C(=C/c2ccccc2Br)COc2ccc(O)c(O)c21 | 46.5% | 86.3% | 33.3% | -5.9% (active) | 14.3% | 36.9% | -45.2% (active) | 35.1% | -41.6% (active) | 82.2% | 13% | 9.73% (active) | -8.51% (active) | 0.858% (active) | 10.1% | 10.9% | 62.9% | -25.7% (active) | 19.7% | 31.5%
8 | C/C(=C(/c1ccc(Cl)cc1)c1ccc(OCCN2CCCC2)cc1)c1ccc(Cl)cc1 | 80.3% | 107% | 92.9% | 104% | 70.6% | 69.5% | 88.8% | 63.4% | 82.7% | 48.5% | 98.1% | 20.3% | 81.5% | 94% | 72% | 91.5% | 100% | 91.8% | 98.6% | 75.8%
9 | O=Cc1ccc([N+](=O)[O-])s1 | 93.2% | 105% | 98.4% | 105% | 106% | 103% | 101% | 95.2% | 108% | 107% | 110% | 75.4% | 115% | 85.2% | 123% | 96.6% | 107% | 86.5% | 97.3% | 92%
10 | CCOC(=O)C1=NN(c2ccccc2)C(=O)/C1=C\N1C(=O)CC(=O)NC1=S | 99% | 92.5% | 96% | 90.1% | 106% | 102% | 88.8% | 103% | 106% | 103% | 110% | 98.2% | 97.6% | 91.8% | 117% | 93.9% | 103% | 100% | 105% | 93.7%
11 | CC12CCC3c4ccccc4CCC3(CO1)C2 (stereo not given) | 98.3% | 95.8% | 94.7% | 95.5% | 105% | 105% | 94.6% | 106% | 118% | 101% | 121% | 99.9% | 95.1% | 124% | 93.4% | 107% | 77.2% | 104% | 110% | 128%
12 | C=C1C(=O)O[C@H]2[C@H]1CC/C(COC(=O)NCc1ccc(Cn3c(=O)sn(CCI)c3=O)cc1)=C\CC[C@@]1(C)O[C@@H]21 | 88.5% | 85.7% | 96.4% | 114% | 98.1% | -19% (active) | -92.8% (active) | 108% | 59.6% | -24.1% (active) | 17.2% | 0.268% (active) | -49.9% (active) | 61% | 0.0448% (active) | 71.7% | 106% | 78.8% | 45.9% | 15.7%
13 | COc1ccc2[nH]cc(-c3nc(-c4c[nH]c5ccncc45)cs3)c2c1 | 76.6% | 93.3% | 67.6% | 27.6% | -20.7% (active) | 62.5% | -18.8% (active) | 24% | -86% (active) | -62.8% (active) | 32.9% | -37.9% (active) | -77.5% (active) | -35% (active) | -0.983% (active) | 65.3% | -57.1% (active) | -83.4% (active) | 82% | -74% (active)
14 | O=C1/C(=C/c2ccc(-c3ccc(Br)cc3)o2)SC(=S)N1CCc1ccc(O)cc1 | 75.8% | 90.2% | 84.5% | 90.6% | 60.3% | 60% | 13.7% | 67.5% | 5.73% (active) | -27.8% (active) | 15.7% | 3.25% (active) | 73.5% | 82.9% | 80.5% | 44.4% | 100% | 86.5% | 77.4% | 50.9%
15 | C1=C(N2CCCC2)CCC1 | 100% | 109% | 109% | 103% | 93.2% | 65.8% | 94.6% | 99% | 105% | 124% | 108% | 120% | 100% | 98.8% | 93.1% | 107% | 104% | 87.4% | 89.8% | 96.2%
